Reference: PubChem BioAssay (NCI)
Compounds without any hit were thinned out: in the full panel of roughly 83,000, 20% have a hit.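 Treatment: one concentration, 48 hours, 96-well format. Scoring: percent growth, with anything below 10 considered active.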 Unmarked numbers belong to inactive results. The source made the active and inactive calls.

Tests used:
Test in all cases: NCI-60 one-dose screen, 48 h (100 = growth as untreated, 0 = no growth, -100 = all killed)
Conditions in all cases: 10 µM unless noted
RPMI-8226 leukemia = tested on: RPMI-8226 leukemia
OVCAR-8 ovarian = tested on: OVCAR-8 ovarian
OVCAR-4 ovarian = tested on: OVCAR-4 ovarian
SK-OV-3 ovarian = tested on: SK-OV-3 ovarian
IGROV1 ovarian = tested on: IGROV1 ovarian
OVCAR-3 ovarian = tested on: OVCAR-3 ovarian
HS 578T breast = tested on: HS 578T breast
NCI/ADR-RES ovarian = tested on: NCI/ADR-RES ovarian
T-47D breast = tested on: T-47D breast
BT-549 breast = tested on: BT-549 breast
MDA-MB-435 melanoma = tested on: MDA-MB-435 melanoma
SW-620 colon = tested on: SW-620 colon
MCF7 breast = tested on: MCF7 breast
HCT-116 colon = tested on: HCT-116 colon
HCC-2998 colon = tested on: HCC-2998 colon
KM12 colon = tested on: KM12 colon
OVCAR-5 ovarian = tested on: OVCAR-5 ovarian

| SMILES | growth (RPMI-8226 leukemia) | growth (OVCAR-8 ovarian) | growth (OVCAR-4 ovarian) | growth (SK-OV-3 ovarian) | growth (IGROV1 ovarian) | growth (OVCAR-3 ovarian) | growth (HS 578T breast) | growth (NCI/ADR-RES ovarian) | growth (T-47D breast) | growth (BT-549 breast) | growth (MDA-MB-435 melanoma) | growth (SW-620 colon) | growth (MCF7 breast) | growth (HCT-116 colon) | growth (HCC-2998 colon) | growth (KM12 colon) | growth (OVCAR-5 ovarian) |
| --- | --- | --- | --- | --- | --- | --- | --- | --- | --- | --- | --- | --- | --- | --- | --- | --- | --- |
| O=C(Cc1ccc(F)c(F)c1)Nc1cc(C2(C(F)(F)F)CC2)nn1Cc1ccccc1 | 3.57% (active) | 6.55% (active) | 10.2% | -24.7% (active) | 30.3% | 7.3% (active) | -2.64% (active) | 4.36% (active) | -8.37% (active) | 14.9% | 0.174% (active) | 11.5% | -7.28% (active) | 6.07% (active) | 17.2% | 1.89% (active) | – |
| CNC(=O)c1cc(Oc2cccc3nc(Nc4ccc(F)c(Cl)c4)ccc23)ccn1 | 54.1% | 44.8% | 40.1% | 70.1% | 44.5% | 64.6% | 70% | 57.4% | 66% | 62.9% | 60.5% | 20.3% | 35.1% | 17.6% | 101% | 63.5% | – |
| CC(C)(C)CC(C)(C)Nc1c(-c2ccncc2)nc2cnccn12 | – | 95.6% | 84% | 92.8% | 99.8% | 102% | 92.2% | 99.5% | 86.1% | 98.6% | 99.2% | 106% | 96.5% | 90.1% | 116% | 98.1% | 93.7% |
| COc1ccc(C2C(c3nn[nH]n3)=C(N)Oc3c2ccc2ccccc32)cc1 (configuration not stated) | 66.5% | 83.8% | 83.7% | 79.5% | 53.6% | 64.7% | 76.4% | 28.3% | 64.4% | 72% | -26.6% (active) | 29.3% | 33.1% | 55.7% | 97.7% | 50.2% | – |
| N#Cc1c2c(nn(-c3ccccc3)c1=O)C(O)=C([N+](=O)[O-])C(c1ccccc1)C2 (configuration not stated) | -6.06% (active) | 81.6% | 73.8% | – | 50.6% | 76.4% | 91% | 93.5% | 35.1% | – | 83.1% | 80.6% | 24.4% | 58.6% | 101% | 35.7% | 110% |
| COc1ccc(C(=O)/C=C/c2c(C(F)(F)F)nc3sccn23)cc1OC | – | 18.6% | 25.5% | 9.87% (active) | 81.9% | -33.9% (active) | -5.99% (active) | 4.94% (active) | -16.9% (active) | 11.3% | 3.47% (active) | 10.4% | 7.83% (active) | 6.66% (active) | 31.4% | 11.2% | 44.6% |
| COc1ccc(OC)c2c1[nH]c(=O)c1c3ncccc3cn21 | 30.1% | 16.8% | – | 38.9% | 28% | 46.8% | 69.2% | 13.8% | 39% | 86.6% | 28.6% | 15.2% | 8.95% (active) | 21.7% | 36.1% | 32.5% | – |
| COc1cc(C(=O)/C=C/c2c(-c3ccc(F)cc3)nc3sc(C)cn23)cc(OC)c1OC | – | 22.5% | 24.4% | 64.4% | 84.9% | 16.5% | 25.4% | 2.75% (active) | 9.38% (active) | 15% | 3.64% (active) | 30.6% | 29.5% | 20.1% | 68.2% | 10.4% | 143% |
| O=C(NC(Cc1nnc2n(Cc3ccccc3)c(=O)c3c4c(sc3n12)CCCC4)c1ccc(Cl)cc1)c1ccccc1 (configuration not stated) | 67.9% | 91.3% | 81% | 109% | – | 90.4% | 91.3% | 93.9% | 85.3% | 107% | 56.8% | 73.1% | 84.9% | 87.1% | 68.5% | 98.7% | – |
| Cc1ccc2nc(C)c(-c3nnc(SCc4ccc(C#N)cc4)o3)n2c1 | 93.6% | 108% | 95.8% | – | 89.5% | 109% | 93.2% | 90.6% | 89.3% | 85.8% | 101% | 105% | 77.8% | 91.8% | 108% | 106% | 107% |
